Compounds with a hit are over-represented: about 12% of the library has one in this group of screens.
G9a inh: G9a (human) methyltransferase inhibition; hit rate 8.8% among 350,000; G9a H3K9 monomethylation, AlphaScreen, 2 h; AID 504332; Q96KQ7; Potency, µM (top dose mostly 102 µM), without a hit: at the top dose activity, negative = inhibition, actives largely listed as inhibitors; further: potency means the concentration at half of the fitted maximal effect; on the % scale 0 is the no-effect control and ±100 the full control effect; nearly all actives have a fitted effect of over 75% in size
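Compounds were preincubated with 20 nM G9a for 15 min, after which biotinylated H3K9 peptide (500 nM) and SAM (20 uM) started a 2 h room-temperature reaction. Monomethylated product was quantified by antibody-based AlphaScreen chemiluminescence.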
BAZ2B block: BAZ2B (human) inhibition. Q9UIF8. AlphaScreen BAZ2B-H3K14Ac peptide displacement. Potency, µM (doses to about 114 µM), for the others: at the highest dose activity change, negative = inhibition, hits mostly inhibitors. hit rate 4.4% among 360,000. AID 504333; further: potency means the concentration at half of the fitted maximal effect; on the % scale 0 is the no-effect control and ±100 the full control effect; nearly all actives have a fitted effect of over 60% in size
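AlphaScreen displacement: compounds (up to 110uM) incubated 30 min at room temperature with a preformed 50 nM BAZ2B/50 nM biotinylated H3K14Ac peptide complex in PBS pH 7.4 with Tween-20. Donor and acceptor beads at 10 ug/mL final added, 20 min light-protected before reading.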
JMJD2A Tudor: inhibitors of human JMJD2A Tudor domain; O75164; Potency, µM (series often up to 114 µM), inactives show at the top dose activity change, negative = inhibition, usual class: inhibitors; AlphaScreen JMJD2A-Tudor / H3K4me3 peptide binding; AID 504339; hit rate 4.4% among 390,000; further: potency means the concentration at half of the fitted maximal effect; on the % scale 0 is the no-effect control and ±100 the full control effect; nearly all actives have a fitted effect of over 50% in size
PI5P4Ka inh: PI5P4K alpha (human) kinase inhibition; hit rate 1.2% among 330,000; max response, %; PI5P4Kalpha enzyme, ADP-Glo luminescence, 60 min; hits give low values; AID 652105; active means max response of -50% or lower; inconclusive means between -30% and -50%; inactive means -30% or higher; further: value at the top dose of about 77 µM; on the % scale 0 is the no-effect control and ±100 the full control effect
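Compounds were pin-transferred onto PI5P4Kalpha and substrate in HEPES pH 7.4 buffer with EGTA, CHAPS and 5% DMSO. ATP (5 microM final) started the reaction, which ran 60 minutes at room temperature before ADP-Glo detection.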
PLK1 PBD block: inhibitors of human PLK1 polo-box domain binding. Plk1 PBD binding of FITC phosphopeptide, fluorescence polarization. Potency, µM, for the others: max response, negative = inhibition, most hits filed as inhibitors. hit rate 2.8% among 360,000. AID 720504; further: potency means the concentration at half of the fitted maximal effect; series mostly up to about 57 µM; on the % scale 0 is the no-effect control and ±100 the full control effect; nearly all actives have a fitted effect of over 65% in size
HP1b binding inh: blocks HP1-beta chromodomain binding to methylated histone tails; hit rate 0.56% among 390,000; P83916; AlphaScreen HP1-beta / biotin-H3K9me3 peptide binding; Potency, µM (highest dose often 114 µM), without a hit: at the highest dose activity change, negative = inhibition, hits mostly inhibitors; further: potency means the concentration at half of the fitted maximal effect; nearly all actives have a fitted effect of over 70% in size
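AlphaScreen: HP1-beta (50 nM) preformed 30 min with biotin-H3(1-18)K9me3 peptide (50 nM) in PBS pH 7.4, 0.01% Tween-20. Compound added for 30 min at RT, then streptavidin donor/nickel chelate acceptor beads (10 ug/mL) for 30 min.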
The depositor's hits bear a star; ? = inconclusive; / = no result given; [ ] = another dose, or the depositor's remark. Unless noted, the call rests on the fitted dose curve; in most records, active means well fitted curve in the direction sought with a large enough effect; inconclusive means small, poorly fitted or top-dose-only effect, or another doubt; inactive means no such curve, though single readings can be large; an effect the other way counts as inactive or inconclusive.

SMILES	G9a inh	BAZ2B block	JMJD2A Tudor	PI5P4Ka inh	PLK1 PBD block	HP1b binding inh
Cc1ccc(NCc2n[nH]c(=S)n2Cc2ccccc2)cc1Cl	18µM*	?	?	-3	-12%	-3%
C(=N\NCc1ccccc1)/c1ccc2nccnc2c1	50µM*	-20%	-17%	0	2%	40%
Cc1ccc(NC2CCCN(C(=O)CSc3ccccn3)C2)cc1C (stereo not drawn)	-9%[0.501 µM]	?	?	-6	24µM*	-24%
Cc1ccc(C(=O)Nc2ccc3c(c2)OCO3)o1	4%[12.7 µM]	2%	-7%[11.4 µM]	-24	12µM*	-22%
CCCCCCCCn1c2c(c(=N)c3ccccc31)CCC2	-26%	-1%	-17%	1	-5%	8%
OC(COc1ccc2c(c1)OCO2)CN1CCN(c2ccc(F)cc2)CC1 (stereo not drawn)	50µM*	?	-11%	3	0%	31%
Cc1c(NC(=O)Nc2ccccc2C(F)(F)F)sc2nc3n(c(=O)c12)CCC(C)CC3 (stereo not drawn)	-3%[59 µM]	-8%	-1%	/	/	36%
COc1cc(OC)c(C(=O)Nc2ncn[nH]2)cc1OC	/	/	50µM*	2	-8%	32%
Nc1ccc2nc(-c3ccc(N)c(Cl)c3)[nH]c2c1	?	?	?	-63*	-8%	-11%
CC(C)(C)OC(=O)CC12CCCCC1NC(=O)O2 (stereo not drawn)	-6%	-25%	-15%	2	-8%	22%
COc1ccc(C2CC(c3ccc4ccccc4c3)=NN2C(=O)COC(=O)C2CCC(=O)N2)cc1 (stereo not drawn)	?	35µM*	?	0	1%	-1%
CCCCCCCCN1C(=O)[C@H](CC(=O)NCc2ccc(C)o2)C[C@@]2(C(=O)OC)CCCCC=C12	/	/	/	-65*	-13%	/
CC(=O)Nc1sc(C)c(C)c1C(=O)OCCOc1ccccc1	28%	21%	21%	16	2%	86%
Cc1cccc(C)c1Nc1nnc(SCC(=O)Nc2ncc(C(F)(F)F)cc2Cl)s1	2.2µM*	-7%	25µM*	-2	?	-17%
Nc1ccc(-c2c3ccc(=O)cc-3oc3cc(O)ccc23)cc1C(=O)O	45µM*	?	?	-12	13µM*	?
NC(=O)C1CCN(c2oc(-c3ccccc3F)nc2S(=O)(=O)c2ccc(Cl)cc2)CC1	?	-25%	-20%	5	-11%	53%
O=c1c2cc(N3CCOCC3)ccc2[nH]c(=S)n1CCN1CCCC1	?	11%	?	/	-7%	-1%
O=C(Nc1ccc[n+](CC(=O)c2cccc3ccccc23)c1)c1ccccc1	40µM*	14%	-29%	13	-26%	5%
O=C(COC(=O)C1C2CC3OC(=O)C1C3C2)Nc1ccc(Cl)cc1 (stereo not drawn)	-5%[59 µM]	1%	-10%	4	-12%	-6%
CCn1c(=O)c(=O)n(CC)c2cc(N3CCCCC3)c(NC(=O)c3ccc(OC)c(OC)c3)cc21	-22%[59 µM]	-14%	-23%	/	/	6%
Cc1ccc(C(=O)NNC(=O)C2CCN(S(=O)(=O)c3ccc(C)cc3)CC2)cc1	13%	-8%	?	-7	-1%	26%
Cc1cccc(N2CCN(C(=O)c3ccc4c(c3)NC(=O)C(CSCc3ccc(F)cc3)N4)CC2C)c1 (stereo not drawn)	14µM*	-28%[57.1 µM]	/	/	/	/
Nc1ccc(CN2CCCCCC2)cc1	10%[59 µM]	19%	-28%	3	-8%	17%
CN(C)c1ccc(N2C(=NC(=O)C3CCCO3)SC3CS(=O)(=O)CC32)cc1 (stereo not drawn)	45µM*	?	?	-4	-7%	9%
CCOC(=O)C1=C(C)NC(=O)NC1c1cc2c(cc1Br)OCO2 (stereo not drawn)	-13%[59 µM]	55%	?	0	-11%	57%
SMILES	G9a inh	BAZ2B block	JMJD2A Tudor	PI5P4Ka inh	PLK1 PBD block	HP1b binding inh
CCOC(=O)c1c(NC(=O)CCc2ccc(CC)o2)sc(C)c1C	28µM*	25%	-7%	-5	27µM*	1%
CCOC(=O)C(C#N)(Cc1ccc2ccccc2n1)Cc1ccc2ccccc2n1	/	/	-9%	5	-7%	22%[57 µM]
CCOc1ccc(Oc2ccccc2NC(=O)CN2C(=O)NC3(CCCC3)C2=O)cc1	56µM*	0%	-9%	0	1%	11%
COc1ccccc1NC(=O)CSc1nc2c(oc3ccccc32)c(=O)n1-c1ccc(C)cc1	-36%[59 µM]	-13%	-8%	/	/	14%
COc1ccc(OC)c(NC(=S)NCC(c2cccnc2)N2CCOCC2)c1 (stereo not drawn)	3%	5%	-15%	-5	15µM*	8%
O=C1C(=Cc2ccncc2)CCCc2ccccc21	/	/	/	0	-9%	/
OC(c1ccccn1)C(O)c1ccccn1 (stereo not drawn)	/	/	50µM*	1	-9%	-11%
CCc1nc2c(OCc3c(C)noc3C)cccn2c1N(C)C(=O)c1ccccc1F	/	/	/	-7	-11%	/
COc1cccc(CNCCO)c1OCc1ccccc1	-9%[59 µM]	-5%	-11%	1	1%	17%
Cc1cc(C)cc(Oc2nn[nH]n2)c1	-8%	-31%	-16%	/	1%	27%
CNc1cccc(-c2cccc(O)c2)n1	/	/	/	-6	-11%	/
O=C(CSc1nccc(=O)[nH]1)N1N=C2/C(=C/c3ccco3)CCCC2C1c1ccco1 (stereo not drawn)	?	/	45µM*	-58*	-17%	?
Cc1cc(/C=C2\C(=N)N3N=C(CC(=O)N4CCOCC4)SC3=NC2=O)c(C)n1-c1ccccc1	?	-39%	-29%	-3	-12%	21%
CC(=O)OCCOc1nc(NC(C)C)nc(NC(C)C)n1	?	-2%	79µM*	4	30µM*	10%
CCN(CC)C1=CC(=[N+]2CCCC2)CC(C)(C)C1	40µM*	-1%	1%	-9	-7%	2%
O=C(COC(=O)c1ccc(Cl)nc1)NC(=O)c1ccccc1	/	-10%	-8%	-11	-2%	16%
O=C(c1cccc(Cl)c1)N1CCN(Cc2ccncc2)CC1	35µM*	50µM*	?	-9	-7%	?
COC(=O)[C@@H]1Cc2c([nH]c3ccccc23)C(C)N1C(=O)c1ccccc1 (stereo partly drawn)	?	?	-20%	0	5%	7%
COc1ccc(CCN2CC(C(=O)N(C)Cc3ccc(C)o3)CCC2=O)cc1 (stereo not drawn)	?	-10%	-14%	0	-13%	29%

Assay outcomes as filed in PubChem BioAssay.
